According to PubChem BioAssay AID1159580 (chemical genetic matrix, 2015):
Values joined by “and” are separate entries in the source; they are usually repeats but may differ in a detail not shown here. Equal entries are not always repeated. Among all 5,500 compounds or so, about 2,000 (36%) were called active. About 18% were inconclusive and are not listed. No stated cut-off is given here; in the data, active means normalized growth mostly below about 0.91 (no sharp cut-off); inconclusive means no clear call, values can overlap the other calls; inactive means mostly above about 0.92. The list shows a part of the results.

Assay: chemical genetic growth profiling, strain panel (AID 1159580);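 further: tested at 20 µM; growth read once vehicle control cultures reached saturation at 30 °C; 1 = growth at the plate median or of vehicle wells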
Conditions: S. cerevisiae deletion strains, growth OD

Measured: normalized growth

CCCCC(=O)N(Cc1ccc(-c2ccccc2-c2nn[nH]n2)cc1)[C@H](C(=O)O)C(C)C
inactive: locus YAL013W, strain DEP1, stronger effect = lower value 0.992 | locus YAL021C, strain ccr4, stronger effect = lower value 0.974 | locus YAL026C, strain drs2, stronger effect = lower value 0.982 | locus YAL030W, strain snc1, stronger effect = lower value 0.993 | locus YBL061C, strain skt5, stronger effect = lower value 0.994 | locus YBR009C, strain hhf1, stronger effect = lower value 0.986 | locus YBR021W, strain FUR4, stronger effect = lower value 0.993 | locus YBR023C, strain chs3, stronger effect = lower value 1 | locus YBR171W, strain sec66, stronger effect = lower value 0.986 | locus YBR229C, strain ROT2, stronger effect = lower value 1 | locus YBR231C, strain swc5, stronger effect = lower value 1.01 | locus YBR279W, strain paf1, stronger effect = lower value 1 | locus YCL011C, strain gbp2, stronger effect = lower value 0.981 | locus YCL016C, strain dcc1, stronger effect = lower value 0.98 | locus YCL029C, strain bik1, stronger effect = lower value 0.962 | locus YCL061C, strain MRC1, stronger effect = lower value 0.971 | locus YCL069W, strain vba3, stronger effect = lower value 0.99 | locus YCR088W, strain abp1, stronger effect = lower value 0.99 | locus YDL005C, strain med2, stronger effect = lower value 1 | locus YDL035C, strain GPR1, stronger effect = lower value 0.987 | locus YDL040C, strain nat1, stronger effect = lower value 0.992 | locus YDL074C, strain BRE1, stronger effect = lower value 1 | locus YDL101C, strain DUN1, stronger effect = lower value 0.988 | locus YDL134C, strain PPH21, stronger effect = lower value 1.01 | locus YDL185W, strain tfp1, stronger effect = lower value 0.932 | locus YDL192W, strain arf1, stronger effect = lower value 0.972 | locus YDR001C, strain nth1, stronger effect = lower value 0.974 | locus YDR069C, strain doa4, stronger effect = lower value 0.993 | locus YDR101C, strain arx1, stronger effect = lower value 0.995 | locus YDR137W, strain rgp1, stronger effect = lower value 0.969 | locus YDR150W, strain NUM1, stronger effect = lower value 0.972 | locus YDR159W, strain sac3, stronger effect = lower value 0.946 | locus YDR162C, strain NBP2, stronger effect = lower value 0.982 | locus YDR195W, strain ref2 1 | locus YDR297W, strain sur2, stronger effect = lower value 0.994 | locus YDR318W, strain mcm21, stronger effect = lower value 0.979 | locus YDR334W, strain swr1, stronger effect = lower value 0.987 | locus YDR335W, strain msn5, stronger effect = lower value 0.994 | locus YDR388W, stronger effect = lower value 0.989 | locus YDR392W, strain spt3, stronger effect = lower value 0.979 | locus YDR502C, strain sam2, stronger effect = lower value 0.98 | locus YEL003W, strain gim4, stronger effect = lower value 0.968 | locus YEL037C, strain rad23, stronger effect = lower value 0.987 | locus YEL061C, strain CIN8 (second series), stronger effect = lower value 0.976 | locus YEL061C, strain CIN8, stronger effect = lower value 0.985 | locus YER015W, strain faa2, stronger effect = lower value 1.01 | locus YER016W, strain bim1, stronger effect = lower value 0.999 | locus YER110C, stronger effect = lower value 0.973 | locus YER111C, strain swi4, stronger effect = lower value 0.986 | locus YER155C, strain BEM2 (second series), stronger effect = lower value 1.03 | locus YER155C, strain BEM2, stronger effect = lower value 0.994 | locus YER167W, strain BCK2, stronger effect = lower value 0.954 | locus YFR010W, strain ubp6, stronger effect = lower value 0.995 | locus YGL078C, strain dbp3, stronger effect = lower value 0.97 | locus YGL086W, strain mad1, stronger effect = lower value 0.971 | locus YGL167C, strain pmr1, stronger effect = lower value 0.999 | locus YGL173C, strain kem1, stronger effect = lower value 1 | locus YGL227W, strain vid30, stronger effect = lower value 0.985 | locus YGL240W, strain doc1, stronger effect = lower value 1.01 | locus YGL248W, strain PDE1, stronger effect = lower value 0.991 | locus YGL253W, strain hxk2, stronger effect = lower value 0.986 | locus YGR078C, strain PAC10, stronger effect = lower value 0.988 | locus YGR135W, strain pre9, stronger effect = lower value 0.982 | locus YGR229C, strain SMI1, stronger effect = lower value 0.969 | locus YGR252W, strain gcn5, stronger effect = lower value 1.1 | locus YHR013C, strain ard1, stronger effect = lower value 1 | locus YHR027C, strain rpn1, stronger effect = lower value 0.994 | locus YHR030C, strain SLT2, stronger effect = lower value 0.984 and 0.959 | locus YHR079C, strain IRE1 (second series), stronger effect = lower value 0.978 | locus YHR079C, strain IRE1, stronger effect = lower value 0.955 | locus YHR094C, strain hxt1, stronger effect = lower value 0.972 | locus YHR129C, strain ARP1, stronger effect = lower value 0.999 | locus YHR142W, strain chs7, stronger effect = lower value 0.96 | locus YHR200W, strain rpn10, stronger effect = lower value 0.974 | locus YIL066C, strain RNR3, stronger effect = lower value 0.991 | locus YIL073C, strain SPO22, stronger effect = lower value 0.887 | locus YIL125W, strain kgd1, stronger effect = lower value 0.954 | locus YIR030C, strain dcg1, stronger effect = lower value 0.991 | locus YJL092W, strain hpr5, stronger effect = lower value 0.986 | locus YJL095W, strain BCK1 (second series), stronger effect = lower value 0.996 | locus YJL095W, strain BCK1, stronger effect = lower value 0.992 and 0.987 | locus YJL115W, strain asf1, stronger effect = lower value 0.971 | locus YJL129C, strain trk1, stronger effect = lower value 1.01 | locus YJL134W, strain LCB3, stronger effect = lower value 0.992 | locus YJL154C, strain vps35, stronger effect = lower value 0.986 | locus YJL164C, strain tpk1, stronger effect = lower value 0.988 | locus YJL166W, strain qcr8, stronger effect = lower value 0.999 | locus YJL168C, strain set2, stronger effect = lower value 0.984 | locus YJL187C, strain SWE1 (second series), stronger effect = lower value 0.983 | locus YJL187C, strain SWE1, stronger effect = lower value 0.99 | locus YJR043C, strain POL32, stronger effect = lower value 0.979
